PubChem BioAssay (NCATS)
Records with an inconclusive call do not appear. Activity calls are given as the source filed them. The call rests on the fitted dose curve; in most records, active means well fitted curve in the direction sought with a large enough effect; inconclusive means small, poorly fitted or top-dose-only effect, or another doubt; inactive means no such curve, though single readings can be large; an effect the other way counts as inactive or inconclusive.

Tests used:
[1] = NCATS anti-infectives library activity on HEK293 viability as a counter-qHTS vs the C. elegans viability qHTS (AID 1745854);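 further: HEK293 cells exposed to compounds for 24 hr before the viability read; on the % scale 0 is the no-effect control and ±100 the full control effect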
Method in brief: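 Compounds were acoustically plated (several concentrations, 1:5, final up to 41.7 uM), then 1500 HEK293 cells added per well and incubated 24 hr at 37C, 5% CO2. CellTiter-Glo was added and luminescence read after 10 min.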

[2] = Viability counterscreen for antagonist of constitutive androstane receptor (CAR) against the NCATS DSHEA and TCM libraries (AID 1794837);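 further: compound exposure lasted 24 h before viability reading; 0% is about no effect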
Method in brief: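 Viability was measured by CellTiter-Fluor fluorescence (405/540 nm, 1 hr) in HepG2-CYP2B6-hCAR cells. Cells were co-treated 24 hr with 48 uM CITCO (final), antagonist mode, and test substances.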

[3] = Viability counterscreen for agonist of constitutive androstane receptor (CAR) against the NCATS DSHEA and TCM libraries (AID 1794838);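 further: cells exposed to compound for 24 h; 0% is about no effect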
Method in brief: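 Cell viability, from CellTiter-Fluor fluorescence (405/540 nm), was scored after a 24 h, 37C exposure of HepG2 cells carrying CYP2B6 reporter and hCAR to test substances in presence of 0.75 uM PK11195.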

[4] = target: Nuclear receptor subfamily 1 group I member 3 (Homo sapiens) (UniProt Q14994); experiment: Primary qHTS for agonist of constitutive androstane receptor (CAR) against the NCATS DSHEA and TCM libraries (AID 1794839);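 further: HepG2 cells expressing human CAR with a CYP2B6 reporter plus PK11195 antagonist; luciferase reporter luminescence read with ONE-Glo; 0% is about no effect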
Method in brief: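 Agonist mode in presence of hCAR antagonist PK11195 (0.75 µM final): test substances, 24 h, 37 °C, on HepG2-CYP2B6-hCAR cells. Same-well readouts: fluorescence viability, then ONE-Glo luminescence; CITCO as reference agonist.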

[5] = HepG2 viability counterscreen (readout 2: ATP content) against the NCATS DSHEA and TCM libraries (AID 1794840);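 further: HepG2 cells exposed to substances for about 24 h; 0% is about no effect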
Method in brief: (§1)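 Readout 1: cellular protease activity, GF-AFC substrate (25 uM final, 30 min, fluorescence 380/510 nm). Readout 2: ATP content by CellTiter-Glo luminescence after 30 min at RT. Both follow ~24 h exposure of HepG2 cells (1,000/well) to substances.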

[6] = HepG2 viability counterscreen (readout 1: protease activity) against the NCATS DSHEA and TCM libraries (AID 1794841);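 further: cells exposed to compounds for about 24 h before the protease read; 0% is about no effect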
Method in brief: as §1

[7] = target: Cytochrome P450 3A4 (Homo sapiens) (UniProt P08684); experiment: qHTS for inhibitors of CYP3A4 against the NCATS DSHEA and TCM libraries (AID 1919971);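 further: on the % scale 0 is the no-effect control and ±100 the full control effect; inhibition lowers luminescence from luciferin made by CYP3A4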
Method in brief: (§2)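 Read-out is luminescence after P450-Glo detection (30 min, RT). Before that: 15 min compound–enzyme preincubation, then 30-45 min reaction with 1x NADPH regeneration solution, substrate concentration isoform-specific.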

[8] = target: Cytochrome P450 2D6 (Homo sapiens) (UniProt P10635); experiment: qHTS for inhibitors of CYP2D6 against the NCATS DSHEA and TCM libraries (AID 1919972); further: on the % scale 0 is the no-effect control and ±100 the full control effect
Method in brief: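 Luminescent P450-Glo read-out of CYP2D6 turnover of a luciferin substrate after NADPH-driven reaction of 30-45 min at room temperature. Compounds were first preincubated 15 min with enzyme at titrated concentrations; quinidine was the intraplate control.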

[9] = target: Cytochrome P450 2C19 (Homo sapiens) (UniProt P33261); experiment: qHTS for inhibitors of CYP2C19 against the NCATS DSHEA and TCM libraries (AID 1919974);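 further: luminescence from luciferin released by CYP2C19 oxidation of a pro-luciferin substrate; on the % scale 0 is the no-effect control and ±100 the full control effect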
Method in brief: as §2

[10] = KB-3-1 P-gp reporter qHTS against the NCATS DSHEA and TCM libraries (AID 1919975); further: 0% is about no effect
Method in brief: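 Cell viability by CellTiter-Glo luminescence following ~72 h compound exposure (concentration-response). Uses parental, non-P-gp-overexpressing KB-3-1 line, 500 cells/well in DMEM/10% FBS, attached ~4 h before dosing.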

[11] = target: Cytochrome P450 1A2 (Homo sapiens) (UniProt P05177); experiment: qHTS for inhibitors of CYPIA2 against the NCATS DSHEA and TCM libraries (AID 1919976);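 further: light from luciferin formed by CYP1A2 from a pro-luciferin substrate; series mostly up to about 37 µM; on the % scale 0 is the no-effect control and ±100 the full control effect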
Method in brief: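 CYP1A2 + luciferin substrate, 100 mM KPO4-type buffer; cmpd 15 min RT; 1x NADPH regen, 30-45 min RT dark; detection reagent 30 min RT; luminescence. Minus-enzyme wells as background; furafylline intraplate control.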

[12] = qHTS Counterscreen for compound interference against the NCATS DSHEA and TCM libraries (AID 1919978); conditions: firefly luciferase detection reagent interference, luminescence;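 further: compounds preincubated with 1 µM D-luciferin or buffer before detection reagent; % of control where 0% means no effect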
Method in brief: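 With 1 uM D-luciferin or phosphate buffer only, compounds at final 19.5 nM–39.8 uM were incubated for 15 min at room temperature. Luciferase detection reagent was then added, and luminescence was measured after a further 30 min at room temperature.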

[13] = Dual reporter qHTS for agonist of Pregnane X Receptor (hPXR) against the NCATS DSHEA and TCM libraries: Fluorescence readout (AID 1920058); further: 0% is about no effect
Method in brief: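 HepG2 hPXR-Luc, 2000 cells/well, 5 h attach; cpds ~24 h, 37 °C/5% CO2; CellTiter-Fluor 1 h; fluor. Ex/Em 405/540 nm = viability.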

[14] = target: Nuclear receptor subfamily 1 group I member 2 (Homo sapiens) (UniProt O75469); experiment: Dual reporter qHTS for agonist of Pregnane X Receptor (hPXR) against the NCATS DSHEA and TCM libraries: Luminescence readout (AID 1920059); further: 0% is about no effect
Method in brief: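 Luminescent PXR reporter read (ONE-Glo) after a CellTiter-Fluor viability read, following 24 h, 37C treatment of HepG2 cells stably carrying hPXR-Luc.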

[15] = target: Nuclear receptor subfamily 1 group I member 2 (Homo sapiens) (UniProt O75469); experiment: Dual reporter qHTS for antagonist of Pregnane X Receptor (hPXR) against the NCATS DSHEA and TCM libraries: Luminescence Readout (AID 1920060);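 further: HepG2 cells carrying hPXR luciferase reporter stimulated with rifampicin at 2 µM; 0% is about no effect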
Method in brief: (§3)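 HepG2 hPXR-Luc, 2000 cells/well, charcoal-stripped FBS medium; 5 h attach; RIF 2 uM final; 24 h 37C/5% CO2; CellTiter-Fluor 1 h, fluor 405/540; ONE-Glo 30 min RT, lum.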

[16] = Dual reporter qHTS for antagonist of Pregnane X Receptor (hPXR) against the NCATS DSHEA and TCM libraries: Fluorescence Readout (AID 1920061); further: 0% is about no effect
Method in brief: as §3

Nuclear receptor subfamily 1 group I member 2 (Homo sapiens), sequence (O75469 whole entry, looked up): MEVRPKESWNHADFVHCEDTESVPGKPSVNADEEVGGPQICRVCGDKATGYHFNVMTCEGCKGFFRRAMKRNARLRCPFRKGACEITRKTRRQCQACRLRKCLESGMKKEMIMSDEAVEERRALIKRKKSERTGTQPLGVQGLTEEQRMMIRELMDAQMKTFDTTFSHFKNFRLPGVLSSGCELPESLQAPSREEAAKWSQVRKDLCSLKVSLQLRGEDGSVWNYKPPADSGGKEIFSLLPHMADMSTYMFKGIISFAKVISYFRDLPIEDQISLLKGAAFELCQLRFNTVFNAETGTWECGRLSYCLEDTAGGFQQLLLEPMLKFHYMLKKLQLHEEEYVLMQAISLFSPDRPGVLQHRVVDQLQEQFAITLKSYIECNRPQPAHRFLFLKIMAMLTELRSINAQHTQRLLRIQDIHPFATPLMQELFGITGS
Nuclear receptor subfamily 1 group I member 3 (Homo sapiens), sequence (Q14994 whole entry, looked up): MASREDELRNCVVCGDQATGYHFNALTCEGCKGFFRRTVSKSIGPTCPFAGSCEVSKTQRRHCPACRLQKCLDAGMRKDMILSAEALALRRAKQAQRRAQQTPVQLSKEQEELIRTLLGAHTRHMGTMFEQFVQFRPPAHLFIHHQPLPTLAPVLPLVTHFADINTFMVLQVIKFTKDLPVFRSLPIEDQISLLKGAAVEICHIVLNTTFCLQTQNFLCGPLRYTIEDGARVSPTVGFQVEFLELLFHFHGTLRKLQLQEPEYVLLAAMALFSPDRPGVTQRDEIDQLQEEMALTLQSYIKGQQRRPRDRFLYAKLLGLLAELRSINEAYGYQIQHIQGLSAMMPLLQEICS
Cytochrome P450 1A2 (Homo sapiens), sequence (P05177 whole entry, looked up): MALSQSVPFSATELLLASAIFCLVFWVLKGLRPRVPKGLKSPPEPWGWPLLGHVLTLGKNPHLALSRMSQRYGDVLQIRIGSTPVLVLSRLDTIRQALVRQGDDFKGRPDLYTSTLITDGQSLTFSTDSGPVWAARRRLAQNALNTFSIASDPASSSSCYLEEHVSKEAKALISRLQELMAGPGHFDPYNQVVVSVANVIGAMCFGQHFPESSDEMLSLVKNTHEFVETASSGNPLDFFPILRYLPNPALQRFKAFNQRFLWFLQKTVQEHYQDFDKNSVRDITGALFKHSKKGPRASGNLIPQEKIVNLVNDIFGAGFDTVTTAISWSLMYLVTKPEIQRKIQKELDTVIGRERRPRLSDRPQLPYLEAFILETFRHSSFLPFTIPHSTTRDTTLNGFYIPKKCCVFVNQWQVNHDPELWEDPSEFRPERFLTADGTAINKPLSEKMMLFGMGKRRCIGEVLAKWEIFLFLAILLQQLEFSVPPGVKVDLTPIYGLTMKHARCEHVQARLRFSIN
Cytochrome P450 3A4 (Homo sapiens), sequence (P08684 whole entry, looked up, canonical isoform): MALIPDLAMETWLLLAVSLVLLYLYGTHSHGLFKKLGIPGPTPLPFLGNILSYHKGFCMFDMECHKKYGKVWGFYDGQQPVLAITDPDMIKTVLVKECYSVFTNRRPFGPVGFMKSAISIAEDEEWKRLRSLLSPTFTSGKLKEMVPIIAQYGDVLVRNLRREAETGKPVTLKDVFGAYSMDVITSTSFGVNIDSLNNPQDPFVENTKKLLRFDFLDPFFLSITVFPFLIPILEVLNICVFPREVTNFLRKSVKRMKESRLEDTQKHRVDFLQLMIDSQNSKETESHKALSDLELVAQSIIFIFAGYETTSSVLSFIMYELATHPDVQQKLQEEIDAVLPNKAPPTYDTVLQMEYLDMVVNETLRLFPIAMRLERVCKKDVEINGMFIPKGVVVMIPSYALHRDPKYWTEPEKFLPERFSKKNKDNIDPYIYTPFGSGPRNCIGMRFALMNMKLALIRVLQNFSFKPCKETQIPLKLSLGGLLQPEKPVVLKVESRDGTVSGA
Cytochrome P450 2C19 (Homo sapiens), sequence (P33261 whole entry, looked up): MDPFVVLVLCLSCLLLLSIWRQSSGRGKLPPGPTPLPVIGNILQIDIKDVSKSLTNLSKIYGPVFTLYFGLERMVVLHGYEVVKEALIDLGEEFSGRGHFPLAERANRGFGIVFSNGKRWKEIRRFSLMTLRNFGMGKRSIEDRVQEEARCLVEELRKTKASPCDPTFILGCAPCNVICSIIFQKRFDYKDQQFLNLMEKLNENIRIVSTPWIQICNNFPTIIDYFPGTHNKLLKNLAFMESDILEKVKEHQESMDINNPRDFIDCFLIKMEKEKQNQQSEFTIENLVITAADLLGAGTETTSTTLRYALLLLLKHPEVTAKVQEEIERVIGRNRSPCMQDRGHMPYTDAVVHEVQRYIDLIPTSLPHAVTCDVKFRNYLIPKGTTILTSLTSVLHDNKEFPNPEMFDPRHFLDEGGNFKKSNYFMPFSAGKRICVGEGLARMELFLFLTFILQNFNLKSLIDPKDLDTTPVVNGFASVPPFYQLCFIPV
Cytochrome P450 2D6 (Homo sapiens), sequence (P10635 whole entry, looked up): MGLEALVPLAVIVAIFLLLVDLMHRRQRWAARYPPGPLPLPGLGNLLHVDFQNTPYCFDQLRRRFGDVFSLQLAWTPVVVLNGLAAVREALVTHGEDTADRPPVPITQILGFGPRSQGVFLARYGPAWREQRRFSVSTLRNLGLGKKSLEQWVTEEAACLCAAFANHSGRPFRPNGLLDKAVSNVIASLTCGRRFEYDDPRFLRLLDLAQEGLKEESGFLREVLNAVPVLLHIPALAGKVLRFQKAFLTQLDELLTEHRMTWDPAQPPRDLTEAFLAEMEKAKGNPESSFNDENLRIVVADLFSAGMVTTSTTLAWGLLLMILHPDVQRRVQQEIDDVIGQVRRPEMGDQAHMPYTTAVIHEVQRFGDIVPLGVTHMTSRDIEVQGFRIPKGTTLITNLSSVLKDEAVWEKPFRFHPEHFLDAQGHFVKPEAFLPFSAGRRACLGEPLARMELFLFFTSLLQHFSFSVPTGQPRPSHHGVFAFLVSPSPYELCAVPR

O=C(/C=C/c1ccc(O)c(O)c1)O[C@@H]1CC(O)(C(=O)O)C[C@@H](OC(=O)/C=C/c2ccc(O)c(O)c2)C1O (stereo partly specified)
inactive: Potency [1] | outcome [2] | outcome [3] | Potency [4] | outcome [5] | outcome [6] | Potency [7] | Potency [8] | Potency [9] | outcome [10] | Potency [11] | max response [12] 3.46% | outcome [13] | Potency [14] | outcome [15] | outcome [16]
